Usually AC50 stands for the concentration giving half of the maximal activity seen.

47 compounds from PubChem BioAssay AID1851 (National Center for Advancing Translational Sciences (NCATS), 2009) can be followed below.

SMILES strings stand for the structures. The whole screen tested about 16,000 compounds, of which about 4,000 (25%) were called active. Another 26% or so got no clear call; they are omitted. The list is a sample of the results. Values without a mark were called inactive. Calls follow the shape of the dose curve; as a rule, active = well fitted curve in the direction sought with a large enough effect; inconclusive = small, poorly fitted or top-dose-only effect, or effect the other way; inactive = no such curve, though single readings can be large or run the other way. Numbered stars: 1 amine (or outer) side, 2 acyl side, 3 side chain; on linkers, the order of the positions; unused ones are H or OH. Bridge positions count the residues as written; N and C are the ends. Square brackets hold non-standard residues; d marks the D form. Peptide text beside a SMILES is read from it. I, II: the chains in the order shown. Actinocin(9to1) = Cc1c2oc3c(C)ccc(C(=O)[*:1])c3nc-2c(C(=O)[*:2])c(N)c1=O; aThr = C[C@H](O)[C@H](N)C(=O)O; NMeV = CN[C@H](C(=O)O)C(C)C; Sar = CNCC(=O)O
% is scaled to controls: 0 for no effect and ±100 for the full control effect.

Sequence of Cytochrome P450 2C9 (Homo sapiens) (P11712 whole entry, looked up): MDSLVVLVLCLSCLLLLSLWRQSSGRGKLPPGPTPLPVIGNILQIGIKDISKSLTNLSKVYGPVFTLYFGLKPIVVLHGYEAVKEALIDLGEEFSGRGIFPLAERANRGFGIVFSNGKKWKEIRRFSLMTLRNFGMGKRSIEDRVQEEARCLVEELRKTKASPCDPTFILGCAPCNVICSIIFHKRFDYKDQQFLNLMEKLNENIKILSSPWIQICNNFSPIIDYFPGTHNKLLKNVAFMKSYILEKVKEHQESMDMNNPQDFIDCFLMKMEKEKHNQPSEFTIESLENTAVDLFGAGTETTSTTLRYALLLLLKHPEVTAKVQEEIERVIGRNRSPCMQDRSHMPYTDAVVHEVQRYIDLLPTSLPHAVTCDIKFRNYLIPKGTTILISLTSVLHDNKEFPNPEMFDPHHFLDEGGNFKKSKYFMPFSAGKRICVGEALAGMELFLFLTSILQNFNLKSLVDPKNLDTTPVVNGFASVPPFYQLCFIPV

The assay concerns the target Cytochrome P450 2C9 (Homo sapiens) (UniProt P11712). Nature of the assay: Cytochrome panel assay with activity outcomes. The settings on record: recombinant CYP, pro-luciferin dealkylation, luminescence, p450-cyp2c9; series mostly up to 57.1 µM; activity, negative = inhibition: at the top concentration.
With `CCOc1ccc(Cl)cc1CNCCNCC(C)O` (configuration not stated), the “activity, negative = inhibition” value is 6.63%. For the compound `C[C@@H](N=C(N)N)C(=O)O`, the activity, negative = inhibition is 11.8% [at 11.4 µM].

Turning to `CC(C)NC(=O)N1CCCC2(CCN(C(=O)c3cccc(F)c3)CC2)C1`, the “activity, negative = inhibition” value was 24.4%. In the case of `CCN1CCN(c2nn3c(=O)c4ccccc4nc3c3ccccc23)CC1`, the “activity, negative = inhibition” value is -10.3%. As to `COC(=O)C/C=C\[C@@H](C)[C@@H](/C=N\OC[C@@H]1O[C@H](c2ccccc2)C=C[C@@H]1Oc1ccc(OC)cc1)NS(=O)(=O)c1ccc(C)cc1`, the AC50 was 1.26 µM (active). As for `CN1CCN(c2ccnc(-c3ccoc3)n2)CC1`, the activity, negative = inhibition is 4.59% [at 2.29 µM]. For the compound `NCCCCCCCCCCN`, the “activity, negative = inhibition” value is 3.55%. As for `O=C(O)[C@@H]1CCCN1Cc1ccc2c(c1)OCO2`, the activity, negative = inhibition is -5.38% [at 11.4 µM]. On to `CCOC(=O)C1=C(c2ccccc2)N=c2s/c(=C\c3cccc(O)c3)c(=O)n2C1c1cccs1` (configuration not stated), for which the “activity, negative = inhibition” value is -16.1%. Take `CCOC(=O)C1=C(C)NC(=O)NC1c1ccoc1` (configuration not stated): the AC50 is 12.6 µM (active). `CC(C)NC[C@@H](O)COc1ccc(COCCOC(C)C)cc1`: the AC50 result is “inactive”. With `c1ccc(-c2noc(-c3ccc4ccccc4c3)n2)cc1`, the “activity, negative = inhibition” value was -19.2%. As to `C=CCOc1c2ccc(C(=O)NC3CCCc4ccccc43)cc2nn1C` (configuration not stated), the “activity, negative = inhibition” value is -24.9%. Consider `CN(C)Cc1ccccc1-c1ccc2ncnc(NCc3ccccc3)c2c1`, for which the activity, negative = inhibition was -7.5% [at 2.29 µM]. `N=C1/C(=C\c2ccc(SCc3ccco3)o2)C(=O)N=C2SC=NN12`: the AC50 is 0.447 µM (active). `COc1ccccc1CN1CCC2(CC1)CCN(C(=O)c1cccn1C)CC2`: the “activity, negative = inhibition” value is 8.97%. For the compound `O=C(O)c1ccc(CNCc2ccccc2)cc1`, the activity, negative = inhibition was 10.3% [at 11.4 µM]. Consider `COc1ccc(-n2c(=O)c(-c3cccs3)nc3cnc(Nc4cccc(OC)c4)nc32)cc1`, for which the “activity, negative = inhibition” value is 5.73%. On the same count and under the same terms, the same measure for `CN1CCN(CCc2ccc(Cl)c(Cl)c2)CC1`: -18.2%. Turning to `Cc1ccc2nc(NC(=O)COC(=O)CSc3nc(C)cc(C)n3)sc2c1`, the concentration at half-maximal activity (AC50) is 3.98 µM (active). In the case of `Cn1cccc1C(=O)N1CCC[C@@]2(CCN(c3ccccn3)C2)C1`, the “activity, negative = inhibition” value was 3.61%.

For `C=C[C@@]1(C)CC(=O)[C@@]2(O)[C@@]3(C)[C@@H](O)CCC(C)(C)[C@@H]3[C@H](O)[C@H](OC(C)=O)[C@@]2(C)O1`, the “activity, negative = inhibition” value was 1.57%. For the compound `O=C(CCNC(=O)c1ccccc1)OCN1C(=O)c2ccccc2C1=O`, the “activity, negative = inhibition” value is -12.5%. Regarding `Cc1ccc2c(CC(=O)OCc3cc(=O)n4c(n3)sc3ccccc34)coc2c1`, the AC50 was 7.94 µM (active). Take `CCCCN1C(=O)CCC(C(=O)O)C1c1ccccc1` (configuration not stated): the “activity, negative = inhibition” value is 0.737%. For `Cc1c2oc3c(C)ccc(C(=O)N[C@@H]4C(=O)N[C@@H](C(C)C)C(=O)N5CCC[C@@H]5C(=O)N(C)CC(=O)N(C)[C@@H](C(C)C)C(=O)O[C@H]4C)c3nc-2c(C(=O)N[C@@H]2C(=O)N[C@@H](C(C)C)C(=O)N3CCC[C@@H]3C(=O)N(C)CC(=O)N(C)[C@@H](C(C)C)C(=O)O[C@H]2C)c(N)c1=O` (I: [aThr]V[dP][Sar][NMeV] / II: [aThr]V[dP][Sar][NMeV]; ester I:1-I:C, II:1-II:C; linker I:N-II:N via Actinocin(9to1)), the “activity, negative = inhibition” value is 11.9%. For the compound `Cn1cc(C(=O)N/N=C/C(Br)=C\c2ccccc2)ccc1=O`, the “activity, negative = inhibition” value is -26%. Regarding `N#Cc1cccc(-c2nc3cnc(Oc4cccc(Cl)c4)nc3n(C3CC3)c2=O)c1`, the AC50 was 3.16 µM (active). In the case of `CCCN1C[C@@H](CSC)C[C@H]2c3cccc4[nH]cc(c34)C[C@@H]21`, the “activity, negative = inhibition” value is -6.92%.

For `C/C(=C\C(=O)c1ccc(Br)cc1)NCc1ccc2c(c1)OCO2`, the AC50 was 11.2 µM (active). As for `C=CCOC(=O)C1=C(C)NC(SCC(=O)OCC)=C(C#N)C1c1ccc(C)cc1` (configuration not stated), the half-maximal activity concentration (AC50) is 7.94 µM (active). With `O=C1CN=C(Nc2ccccc2)N1Cc1cccs1`, the AC50 was 17.8 µM (active).

`COc1cccc(Cn2c(=O)c(CCc3ccccc3)nc3cnc(OC)nc32)c1`: the half-maximal activity concentration (AC50) is 6.31 µM (active). For the compound `Cc1nc2ccccc2nc1-c1ccc(N=[N+]([O-])c2ccc(-c3nc4ccccc4nc3C)cc2)cc1`, the activity, negative = inhibition is -2.63% [at 11.4 µM]. Consider `COc1ccc(Oc2nc(C)cc(C)c2S(=O)(=O)c2ccc(C)cc2)cc1`, for which the AC50 is 14.1 µM (active). Still for that read-out and setting: the figure for `C(=N\N1CCN(C2c3ccccc3-c3ccccc32)CC1)/c1cccnc1` is 0.2 µM (active). For the compound `C=CCN(CC=C)CC(O)Cn1c2ccccc2c2ccccc21` (configuration not stated), the AC50 was 14.1 µM (active). Regarding `Cc1ccc(S(=O)(=O)/C=C\C#N)cc1`, the half-maximal activity concentration (AC50) is 12.6 µM (active).

As for `CCOC(=O)CCc1c(C)nc2ncnn2c1C`, the AC50 entry is “inactive”.

`CC(C)OP(=O)(OC(C)C)C(NC(=O)c1ccc(Br)cc1)c1ccccc1` (configuration not stated): the AC50 was 10 µM (active).

For the compound `O=C(c1ccncc1)N1CCC2(CC1)CCN(c1ccccn1)CC2`, the AC50 is 10 µM (active). For `O=C(NCCCN1CCN(Cc2ccccc2)CC1)C1CCN(S(=O)(=O)N2CCCC2)CC1`, the “activity, negative = inhibition” value was -14.5%. Regarding `COc1cccc(C2=CC(c3ccccc3)n3nnnc3N2)c1` (configuration not stated), the half-maximal activity concentration (AC50) was 0.501 µM (active). Consider `CNc1cc(OC)c(C(=O)N[C@@H]2CCN(Cc3ccccc3)[C@H]2C)cc1Cl`, for which the “activity, negative = inhibition” value was -7.74%. Regarding `COc1ccccc1C1(CC(=O)Nc2nccs2)CCOC(C(C)C)C1` (configuration not stated), the AC50 was 10 µM (active). Regarding `COC(=O)[C@@]1(Cc2ccc(F)cc2)[C@H]2c3cc(C(=O)N4CCCC4)n(Cc4ccc(C)c(F)c4F)c3C[C@H]2CN1C(=O)c1ccccc1`, the AC50 is 10 µM (active). For `N=c1c(C(=O)NC2CCCC2)cc2c(=O)n3ccccc3nc2n1C1CCCC1`, the “activity, negative = inhibition” value was -18.4%.
